# Laboratory results taken from article PMC11062922 (Nature Chemical Biology, 2023).
# Like-named read-outs stand apart in the source and are kept apart here.
# Columns and labels:
# [1] = tested on: PI4KA; design: species or system human, MV4-11 + K-562 + COLO205 + SK-N-BE2 + OVCAR-8; details: read-out: apparent Kd, compound concentrations: 100 nM and 1000 nM (sheet 'Samples'), n = 1
# [2] = tested on: PI4KB; design: species or system human, MV4-11 + K-562 + COLO205 + SK-N-BE2 + OVCAR-8; details: read-out: apparent Kd, compound concentrations: 100 nM and 1000 nM (sheet 'Samples'), n = 1
# [3] = tested on: PIK3CG; design: species or system human, MV4-11 + K-562 + COLO205 + SK-N-BE2 + OVCAR-8; details: read-out: apparent Kd, compound concentrations: 100 nM and 1000 nM (sheet 'Samples'), n = 1
# [4] = tested on: PRKDC; design: species or system human, MV4-11 + K-562 + COLO205 + SK-N-BE2 + OVCAR-8; details: read-out: apparent Kd, compound concentrations: 100 nM and 1000 nM (sheet 'Samples'), n = 1
# [5] = tested on: PKN2; design: species or system human, MV4-11 + K-562 + COLO205 + SK-N-BE2 + OVCAR-8; details: read-out: apparent Kd, n = 1
# [6] = tested on: PKN3; design: species or system human, MV4-11 + K-562 + COLO205 + SK-N-BE2 + OVCAR-8; details: read-out: apparent Kd, compound concentrations: 100 nM and 1000 nM (sheet 'Samples'), n = 1
# [7] = tested on: TESK2; design: species or system human, MV4-11 + K-562 + COLO205 + SK-N-BE2 + OVCAR-8; details: read-out: apparent Kd, compound concentrations: 100 nM and 1000 nM (sheet 'Samples'), n = 1
# [8] = tested on: PDXK; design: species or system human, MV4-11 + K-562 + COLO205 + SK-N-BE2 + OVCAR-8; details: read-out: apparent Kd, compound concentrations: 100 nM and 1000 nM (sheet 'Samples'), n = 1
# [9] = tested on: RIPK2; design: species or system human, MV4-11 + K-562 + COLO205 + SK-N-BE2 + OVCAR-8; details: read-out: apparent Kd, compound concentrations: 100 nM and 1000 nM (sheet 'Samples'), n = 1
# [10] = tested on: SLK; design: species or system human, MV4-11 + K-562 + COLO205 + SK-N-BE2 + OVCAR-8; details: read-out: apparent Kd, n = 1
# [11] = tested on: TAOK1; design: species or system human, MV4-11 + K-562 + COLO205 + SK-N-BE2 + OVCAR-8; details: read-out: apparent Kd; compound concentrations: 100 nM and 1000 nM (sheet 'Samples'), CATDS: 1; n = 1
# [12] = tested on: ADCK3; details: read-out: apparent Kd, n = 1
# [13] = tested on: BTK; details: read-out: apparent Kd, n = 1
# [14] = tested on: MAP3K2; details: read-out: apparent Kd, n = 1
# [15] = tested on: NQO1; details: read-out: apparent Kd, n = 1
# [16] = tested on: PRKX;PRKY; details: read-out: apparent Kd, n = 1
# [17] = tested on: STK26; details: read-out: apparent Kd, n = 1
# [18] = tested on: TESK1; details: read-out: apparent Kd, n = 1
# [19] = tested on: TGFBR2; details: read-out: apparent Kd, n = 1
# [20] = tested on: PLK1; design: species or system human, MV4-11 + K-562 + COLO205 + SK-N-BE2 + OVCAR-8; details: read-out: apparent Kd, compound concentrations: 100 nM and 1000 nM (sheet 'Samples'), n = 1
# [21] = compound concentrations:100 nM and 1000 nM (sheet 'Samples')
# [22] = compound concentrations:100 nM and 1000 nM (sheet 'Lestaurtinib' of Supplementary Table 1),run:Lestaurtinib_02422_R1,Plate:MR006
# [23] = compound concentrations:100 nM and 1000 nM (sheet 'Lestaurtinib' of Supplementary Table 1),run:Lestaurtinib_02487_R1,Plate:MR012
# [24] = compound concentrations:100 nM and 1000 nM (sheet 'Lestaurtinib' of Supplementary Table 1),run:Lestaurtinib_02443_R3,Plate:MR009
# [25] = compound concentrations:100 nM and 1000 nM (sheet 'Lestaurtinib' of Supplementary Table 1),run:Lestaurtinib_02584_R3,Plate:MR017
molecule,measurement,setting,value
Nc1ncc(-c2ccc3nccc(-c4ccncc4)c3c2)cc1S(=O)(=O)N1CCCCC1 [GSK1693850A],potency estimated from few doses,[1]; CATDS: 8.4526475439373194E-2,464 nM
same,potency estimated from few doses,[2]; CATDS: 7.2380110997406405E-2,777 nM
same,potency estimated from few doses,[3]; CATDS: 0.150773969962682,88.7 nM
same,potency estimated from few doses,[4]; CATDS: 8.88426876970108E-2,398 nM
CCn1c(-c2ccncc2)nc2cnccc21 [SB-735216],potency estimated from few doses,"[5]; compound concentrations: 100 nM and 1000 nM (sheet 'Samples'), CATDS: 0.34889068310517501",2400 nM
Nc1c(C(=O)c2cccc(C(O)(CO)CO)c2)cnn1-c1ccc(F)cc1 [RO3201790-000],potency estimated from few doses,[2]; CATDS: 0.52236122392279105,888 nM
same,potency estimated from few doses,[6]; CATDS: 0.47947466272848499,1050 nM
Cc1ccccc1Cn1ccn2c(=O)cc(N3CCOCC3)nc12 [GSK2269905A],potency estimated from few doses,[7]; CATDS: 0.33988229357461403,1410 nM
CCCc1ccc(S(=O)(=O)NC2CCN(c3ccnc(Nc4ccc(OC)cc4)n3)C2)cc1 (stereo not drawn) [GSK1379737A],potency estimated from few doses,[2]; CATDS: 1,901 nM
COc1ncc(-c2cc(-c3ncc(CN4C[C@@H](C)O[C@@H](C)C4)o3)c3cn[nH]c3c2)cc1NS(C)(=O)=O [GSK2292767],potency estimated from few doses,[8]; CATDS: 9.0064918958082996E-2,779 nM
same,potency estimated from few doses,[3]; CATDS: 0.13255621983520199,142 nM
same,potency estimated from few doses,[4]; CATDS: 9.7121910991741403E-2,515 nM
CN(C)CCOc1ccc(-c2cc(-c3ccc(Cl)c(O)c3)c(-c3ccncc3)[nH]2)cc1.CN(C)CCOc1ccc(-c2cc(-c3ccc(Cl)c(O)c3)c(-c3ccncc3)[nH]2)cc1.Cl.Cl [SB-684387-B],potency estimated from few doses,[1]; CATDS: 0.33665131532266801,1060 nM
Cn1ccc(-c2cccc(Nc3ccnc4cc(-c5nccs5)ccc34)c2)n1 [GW525701_KCGS],potency estimated from few doses,[8]; CATDS: 0.47551644164597001,1690 nM
CNC(=O)c1cncc(/C=C/c2c(Cl)cccc2Cl)c1 [GW445014X],potency estimated from few doses,[9]; CATDS: 1,773 nM
CSc1ccc(NC2=C(c3ccccc3Cl)C(=O)NC2=O)cc1 [SB-342411],potency estimated from few doses,[10]; [21],1400 nM
CCn1c(-c2nonc2N)nc2c(N3CCCC3)nccc21 [SB-744941],potency estimated from few doses,[6]; CATDS: 1,2110 nM
O=C(NCCNc1ccnc(Nc2ccc(F)cc2)n1)Nc1ccc2c(c1)OCO2 [GSK1379882A],potency estimated from few doses,[11],1250 nM
CNC(=O)c1cncc(/C=C/c2ccccc2C)c1 [GW445015X],potency estimated from few doses,[9]; CATDS: 1,795 nM
Cc1cc(O)cc(C)c1/C=C/c1cncc(C(=O)OC(C)(C)C)c1 [GW439255X],potency estimated from few doses,[9]; CATDS: 1,437 nM
Lestaurtinib,potency estimated from few doses,"[12]; compound concentrations:100 nM and 1000 nM (sheet 'Lestaurtinib' of Supplementary Table 1),run:Lestaurtinib_02364_R1,Plate:MR002",1630 nM
same,potency estimated from few doses,[12]; [22],80.8 nM
same,potency estimated from few doses,"[12]; compound concentrations:100 nM and 1000 nM (sheet 'Lestaurtinib' of Supplementary Table 1),run:Lestaurtinib_02437_R3,Plate:MR007",474 nM
same,potency estimated from few doses,"[12]; compound concentrations:100 nM and 1000 nM (sheet 'Lestaurtinib' of Supplementary Table 1),run:Lestaurtinib_02572_R1,Plate:MR015",1620 nM
same,potency estimated from few doses,[13]; [22],760 nM
same,potency estimated from few doses,[13]; [23],385 nM
same,potency estimated from few doses,"[14]; compound concentrations:100 nM and 1000 nM (sheet 'Lestaurtinib' of Supplementary Table 1),run:Lestaurtinib_02339_R2,Plate:MR001",2130 nM
same,potency estimated from few doses,[14]; [24],2170 nM
same,potency estimated from few doses,"[15]; compound concentrations:100 nM and 1000 nM (sheet 'Lestaurtinib' of Supplementary Table 1),run:Lestaurtinib_02438_R3,Plate:MR008",1600 nM
same,potency estimated from few doses,"[15]; compound concentrations:100 nM and 1000 nM (sheet 'Lestaurtinib' of Supplementary Table 1),run:Lestaurtinib_02765_R1,Plate:MR026",1440 nM
same,potency estimated from few doses,"[15]; compound concentrations:100 nM and 1000 nM (sheet 'Lestaurtinib' of Supplementary Table 1),run:Lestaurtinib_03172_R1,Plate:MR031",1700 nM
same,potency estimated from few doses,[16]; [24],1430 nM
same,potency estimated from few doses,"[16]; compound concentrations:100 nM and 1000 nM (sheet 'Lestaurtinib' of Supplementary Table 1),run:Lestaurtinib_02896_R3,Plate:MR030",2210 nM
same,potency estimated from few doses,"[17]; compound concentrations:100 nM and 1000 nM (sheet 'Lestaurtinib' of Supplementary Table 1),run:Lestaurtinib_02407_R1,Plate:MR005",1700 nM
same,potency estimated from few doses,"[17]; compound concentrations:100 nM and 1000 nM (sheet 'Lestaurtinib' of Supplementary Table 1),run:Lestaurtinib_02473_R3,Plate:MR010",2250 nM
same,potency estimated from few doses,[17]; [25],2350 nM
same,potency estimated from few doses,"[18]; compound concentrations:100 nM and 1000 nM (sheet 'Lestaurtinib' of Supplementary Table 1),run:Lestaurtinib_02482_R3,Plate:MR011",1960 nM
same,potency estimated from few doses,[18]; [23],1310 nM
same,potency estimated from few doses,[18]; [25],1960 nM
same,potency estimated from few doses,"[18]; compound concentrations:100 nM and 1000 nM (sheet 'Lestaurtinib' of Supplementary Table 1),run:Lestaurtinib_02748_R2,Plate:MR024",994 nM
same,potency estimated from few doses,[19]; [24],1570 nM
same,potency estimated from few doses,"[19]; compound concentrations:100 nM and 1000 nM (sheet 'Lestaurtinib' of Supplementary Table 1),run:Lestaurtinib_03172_R3,Plate:MR031",2210 nM
same,potency estimated from few doses,"[19]; compound concentrations:100 nM and 1000 nM (sheet 'Lestaurtinib' of Supplementary Table 1),run:Lestaurtinib_03252_R2,Plate:MR032",2120 nM
O=C1NC(=O)C(c2ccccc2Cl)=C1Nc1cccc(O)c1 [SB-390527],potency estimated from few doses,"[10]; compound concentrations: 100 nM and 1000 nM (sheet 'Samples'), CATDS: 1",1140 nM
NC(=O)c1sc(-n2cnc3ccccc32)cc1OCc1ccccc1Br [GSK1023156A],potency estimated from few doses,[20]; CATDS: 1,814 nM
COc1cc2ncn(-c3cc(OCC4CCCO4)c(C(N)=O)s3)c2cc1OC (stereo not drawn) [GSK204607A],potency estimated from few doses,[20]; CATDS: 0.33403432138317102,838 nM
same,potency estimated from few doses,"[10]; compound concentrations: 100 nM and 1000 nM (sheet 'Samples'), CATDS: 0.28828322823587899",1160 nM
Nc1nonc1-c1nc2cnccc2n1C1CC1 [SB-736302],potency estimated from few doses,"[5]; compound concentrations: 100 nM and 1000 nM (sheet 'Samples'), CATDS: 0.42822259112974997",348 nM
O=C1NC(=O)C(c2ccccc2Cl)=C1Nc1cccc(Cl)c1 [SB-342409],potency estimated from few doses,[10]; [21],811 nM
Cc1nn(-c2ccccc2)c(O)c1C(=O)c1ccccc1 [RO1151080-000],potency estimated from few doses,[7]; CATDS: 1,1360 nM
c1ccc(Oc2ccc(Nc3ccnc4ccc(-c5ccccn5)cc34)cc2)cc1 [GW407034X],potency estimated from few doses,[9]; CATDS: 0.62079920866718596,189 nM
Cc1ccccc1COc1cc(-n2cnc3cc(Cl)ccc32)sc1C(N)=O [GW813349X],potency estimated from few doses,[20]; CATDS: 1,1570 nM
CC1=C(C(=O)Nc2cc3cn[nH]c3cc2F)C(c2ccc(C(F)(F)F)cc2)CC(=O)N1 (stereo not drawn) [GSK429286A],potency estimated from few doses,[6]; CATDS: 0.172679408369589,1700 nM
COc1ccc2ncn(-c3cc(O[C@H](C)c4ccccc4C(F)(F)F)c(C(N)=O)s3)c2c1 [GSK317315A],potency estimated from few doses,[20]; CATDS: 0.88975940081611404,128 nM
COc1cccc(C2=C(N(C)c3ccccc3)C(=O)NC2=O)c1 [SB-334865],potency estimated from few doses,[20]; CATDS: 1,1420 nM
Cc1nnc(-c2ccc(C)c(-c3ccc(C(=O)Nc4ccc(NS(C)(=O)=O)cc4)cc3)c2)o1 [GW702865X],potency estimated from few doses,[11],1620 nM
CCn1c(-c2nonc2N)nc2cnc(Oc3cccc(NC(=O)c4ccc(N(C)C)cc4)c3)cc21 [GSK248233A],potency estimated from few doses,[5]; [21],1780 nM
